Measurements: PubChem BioAssay AID623892 (Vanderbilt Specialized Chemistry Center, 2012)
A number with no mark means an inactive call.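 The calls were made as follows: active = potentiator with a glutamate EC50 fold shift of at least 2, or antagonist at 0.5 or below; inactive = fold shift between 0.5 and 2.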

Biological target: Metabotropic glutamate receptor 8 (Rattus norvegicus) (UniProt P70579)
Test: off-target activity at rat mGlu8, profiling panel, selectivity assay for mGlu4 lead optimization, cell-based, thallium flux (AID 623892)
Conditions: HEK cells rat mGlu8, thallium flux, at 10 µM

Chain of Metabotropic glutamate receptor 8 (Rattus norvegicus) (P70579 whole entry, looked up): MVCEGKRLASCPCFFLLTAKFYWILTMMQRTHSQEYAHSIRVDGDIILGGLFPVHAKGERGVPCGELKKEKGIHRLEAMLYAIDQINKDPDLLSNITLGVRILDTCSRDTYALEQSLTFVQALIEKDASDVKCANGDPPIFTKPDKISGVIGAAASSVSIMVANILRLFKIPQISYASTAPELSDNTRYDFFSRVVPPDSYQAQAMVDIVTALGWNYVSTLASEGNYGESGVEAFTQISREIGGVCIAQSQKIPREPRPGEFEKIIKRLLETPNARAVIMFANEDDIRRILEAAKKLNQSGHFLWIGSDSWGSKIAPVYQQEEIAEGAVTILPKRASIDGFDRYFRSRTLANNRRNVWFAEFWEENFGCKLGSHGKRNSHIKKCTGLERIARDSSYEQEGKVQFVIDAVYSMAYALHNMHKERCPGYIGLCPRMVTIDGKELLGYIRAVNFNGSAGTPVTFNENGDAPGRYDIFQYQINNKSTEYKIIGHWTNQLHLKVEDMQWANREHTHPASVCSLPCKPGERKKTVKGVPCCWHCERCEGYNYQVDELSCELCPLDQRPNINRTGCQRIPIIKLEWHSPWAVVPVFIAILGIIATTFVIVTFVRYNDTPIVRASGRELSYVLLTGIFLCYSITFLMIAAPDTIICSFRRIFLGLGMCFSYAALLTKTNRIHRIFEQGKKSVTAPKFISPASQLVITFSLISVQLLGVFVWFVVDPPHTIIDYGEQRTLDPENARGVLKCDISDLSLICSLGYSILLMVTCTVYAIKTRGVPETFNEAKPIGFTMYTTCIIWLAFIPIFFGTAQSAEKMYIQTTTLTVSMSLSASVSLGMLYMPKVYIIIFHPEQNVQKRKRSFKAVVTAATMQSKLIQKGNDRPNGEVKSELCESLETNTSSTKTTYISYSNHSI

Molecule `O=C(Nc1cccc(Cl)c1)c1ccccn1` has a fold shift of glutamate EC50 of 1.47.
